{"source": "ChEMBL document CHEMBL3988442", "about": "“University of Dundee, Small-Polar-MMV Screening Library” (2021)", "note": "Hit rate of the full screen: of about 48,000 compounds, about 13,000 (27%) showed an effect of 50% or more. Some of the results follow."}
{"test_system": "Wolbachia pipientis", "assay": "Anti-Wolbachia Cell-Based Screen", "type": "functional", "design": "scale not given: in the data most compounds retested in dose-response had high values", "conditions": "5 µM", "units": {"Percent Effect": "%"}}
{"smiles": "CC(C)COC(C)C(=O)NCc1ccc(-n2cncn2)nc1", "note": "(configuration not stated)", "Percent Effect": -8.308}
{"smiles": "CCCc1nc(C)c(C(=O)NC2CCN(CC(N)=O)CC2)s1", "Percent Effect": 7.483}
{"smiles": "CN(C)Cc1ccccc1NC(=O)c1ccc(C#N)cc1", "Percent Effect": 4.666}
{"smiles": "CNC(=O)[C@@H]1CCO[C@@H]2CCN(CCc3ccccc3)C[C@H]21.O=C(O)C(F)(F)F", "Percent Effect": 100.2}
{"smiles": "Cc1cc(OCC(=O)N2CCCC(c3noc(C)n3)C2)no1", "note": "(configuration not stated)", "Percent Effect": 0.3444}
{"smiles": "CN(CC(=O)NS(=O)(=O)c1cccs1)Cc1ccccc1", "Percent Effect": -0.04031}
{"smiles": "Cc1nc(CN(C)C2CCN(CC(=O)N(C)CCC#N)C2)no1", "note": "(configuration not stated)", "Percent Effect": -8.122}
{"smiles": "Cc1ccc(CNC(c2ccccc2)c2nccn2C)cc1C", "note": "(configuration not stated)", "Percent Effect": -2.774}
{"smiles": "Cc1ccc(N2CCCN(C(=O)CCC3CCCO3)CC2)nn1", "note": "(configuration not stated)", "Percent Effect": 87.48}
{"smiles": "CCn1nc(C)c(CN2CCCC(c3ccc(C(=O)O)cc3)C2)c1C", "note": "(configuration not stated)", "Percent Effect": 3.316}
{"smiles": "Fc1ccc(OCc2nnc([C@H]3CCN(Cc4ccccn4)C3)o2)cc1", "Percent Effect": 11.6}
{"smiles": "CNC(=O)C1CCN(C(=O)CCn2cccn2)CC1", "Percent Effect": -8.925}
{"smiles": "O=C1COc2cccc(OCc3ccccn3)c2N1", "Percent Effect": -1.975}
{"smiles": "CC(C)c1nc2c(n1C)CCN(CC(=O)Nc1cccnc1)C2", "Percent Effect": 119.2}
{"smiles": "CCN(CC)CC(=O)N(C)C(c1cccc(F)c1)c1ccccn1", "note": "(configuration not stated)", "Percent Effect": 97.45}
{"smiles": "O=C(NCCn1ccnc1)NCC(c1ccco1)N1CCCC1", "note": "(configuration not stated)", "Percent Effect": 107.9}
{"smiles": "CC(=O)Nc1ccc(-n2ccc3nc(N4CCCC4)ncc3c2=O)cc1", "Percent Effect": 4.031}
{"smiles": "O=C(NCc1ccccc1CN1CCCC1=O)Nc1nncs1", "Percent Effect": -15.38}
{"smiles": "CCc1cnc(C)nc1NCCN1CCOCC1", "Percent Effect": -2.451}
{"smiles": "CS(=O)(=O)NCC1CCCN(C(=O)Nc2ccccc2N2CCCC2)C1", "note": "(configuration not stated)", "Percent Effect": 96.01}
{"smiles": "O=C(NC1COC2(CCN(Cc3ccccn3)CC2)C1)c1ccccn1.O=C(O)C(F)(F)F", "note": "(configuration not stated)", "Percent Effect": -3.603}
{"smiles": "O=C1CCCc2occ(C(=O)N3CCCC(O)(CO)C3)c21", "note": "(configuration not stated)", "Percent Effect": -7.191}
{"smiles": "Cn1ncc2c(N[C@H]3CC[C@@H](N)CC3)nc(C(C)(C)C)nc21", "Percent Effect": -50.36}
{"smiles": "Cc1nc2ccccc2nc1NCc1cccc(OCC2CCCO2)c1", "note": "(configuration not stated)", "Percent Effect": 113.3}
{"smiles": "COc1ccccc1C(C(=O)O)N1CCCN(C2CCCC2)CC1", "note": "(configuration not stated)", "Percent Effect": -24.96}
{"smiles": "CCc1ccc(CN2CCN(c3cccc(OC)c3)C(=O)C2)nc1", "Percent Effect": 111.5}
{"smiles": "Cc1cccnc1CN1CCN(C[C@]2(O)CCCN3CCCC[C@@H]32)CC1", "Percent Effect": 4.951}
{"smiles": "O=c1c2sccc2ncn1CC(O)CN1CCOCC1", "note": "(configuration not stated)", "Percent Effect": 7.822}
{"smiles": "O=S(=O)(NCC1(O)CCOc2ccccc21)c1ccccc1F", "note": "(configuration not stated)", "Percent Effect": 0}
{"smiles": "O=C(NCCSCc1cccs1)C1CCCN(C(=O)N2CCCC2)C1", "note": "(configuration not stated)", "Percent Effect": -5.994}
{"smiles": "COc1ccc2nc(C3CC3)cc(C(=O)NCC(=O)N(C)C)c2c1", "Percent Effect": -4.105}
{"smiles": "CCCS(=O)(=O)N1CCC2(CC1)CC(N1CCCC1)c1ccccc12.O=C(O)C(F)(F)F", "note": "(configuration not stated)", "Percent Effect": 11.6}
{"smiles": "CS(=O)(=O)N1CCN(C(=O)CN2CCCc3c(F)cc(F)cc32)CC1", "Percent Effect": 12.08}
{"smiles": "CCNc1ncc(C(=O)NC(c2ccccc2)c2ccco2)cn1", "note": "(configuration not stated)", "Percent Effect": -3.465}
{"smiles": "Cc1cccnc1NC(=O)c1ccc(-n2cncn2)nn1", "Percent Effect": -9.23}
{"smiles": "OC(CN1CCC(c2ccn[nH]2)CC1)c1cc(F)ccc1F", "note": "(configuration not stated)", "Percent Effect": 116}
{"smiles": "CCCN1CCC2(CC1)CN(C(=O)c1cccnc1)c1ccc(F)cc12.O=C(O)C(F)(F)F.O=C(O)C(F)(F)F", "Percent Effect": 115.7}
{"smiles": "CN(C)C(=O)CO[C@@H]1CC[C@H]2[C@H]1OCCN2c1ncc(F)cn1.O=C(O)C(F)(F)F", "Percent Effect": 112.4}
{"smiles": "c1csc(CN2CCCN(c3ccc(Cn4ccnc4)cn3)CC2)c1", "Percent Effect": 106.4}
{"smiles": "OCCN1CCC(CNCc2ccc(N3CCCCC3)cc2)CC1", "Percent Effect": -10.73}
{"smiles": "Cc1cc(CN(C)C(=O)Nc2cnc3c(c2)c(C)nn3C)no1", "Percent Effect": 2.843}
{"smiles": "CNC(=O)C1CCC(NC(=O)c2cc(C3CC3)n(C(C)(C)C)n2)CC1", "note": "(configuration not stated)", "Percent Effect": 117.3}
{"smiles": "Cc1nnsc1C(=O)N1CCCCC1c1cc2nc(C)c(C)c(O)n2n1", "note": "(configuration not stated)", "Percent Effect": 136.2}
{"smiles": "CN1C(=O)C(C)(C)COc2cc(NS(=O)(=O)c3ccccc3F)ccc21", "Percent Effect": 192.1}
{"smiles": "O=C(CN1CC(n2cccn2)C1)NCCCN1CCCC1=O", "Percent Effect": 95.99}
{"smiles": "CC(C)OCCOCc1cccc(NC(=O)NCC(=O)N(C)C)c1", "Percent Effect": -22.62}
{"smiles": "COCc1noc(-c2nn(-c3ccc(F)c(F)c3)c3c2CCC3)n1", "Percent Effect": -11.94}
{"smiles": "O=C1COc2ccc(S(=O)(=O)NCc3ccccc3)c3c2N1CCC3", "Percent Effect": -7.83}
{"smiles": "O=C(NCc1nnc2n1CCC2)N1CCc2sccc2C1", "Percent Effect": 90.24}
{"smiles": "CC(C)(C)NS(=O)(=O)c1ccccc1CNCc1cccc(O)c1", "Percent Effect": -1.047}
{"smiles": "Fc1ccc(-c2nc(CN3CCOC(Cn4cccn4)C3)co2)cc1", "note": "(configuration not stated)", "Percent Effect": 92.05}
{"smiles": "CNC(=O)CSc1cnn(CC(=O)Nc2cccc(Cl)c2C)c(=O)c1Cl", "Percent Effect": -42.51}
{"smiles": "COCc1ncn2c1CN(C(=O)c1cnc3ccccc3c1)CC2", "Percent Effect": 79.69}
{"smiles": "Cc1cc(C)n(C2CCCN(C(=O)CCNc3ncccn3)C2)n1", "note": "(configuration not stated)", "Percent Effect": 114.6}
{"smiles": "O=C(C[C@@H]1COC[C@H]2CN(C3CCCC3)C[C@@H]12)N1CCCCO1.O=C(O)C(F)(F)F", "Percent Effect": 2.72}
{"smiles": "CCOCCC(=O)Nc1cc(C(N)=O)ccc1N1CCCC(C)C1", "note": "(configuration not stated)", "Percent Effect": -3.919}
{"smiles": "C[C@@H]1CN(Cc2nc(C(N)=O)no2)CC[C@@]1(O)C1CC1", "Percent Effect": 3.604}
{"smiles": "CN1CCC(c2cccc(-c3ccc(C(=O)O)cc3)n2)CC1", "Percent Effect": 143.4}
{"smiles": "CC1c2ncc(Cn3cccn3)n2CCN1Cc1cccnc1.O=C(O)C(F)(F)F.O=C(O)C(F)(F)F", "note": "(configuration not stated)", "Percent Effect": 97.64}
{"smiles": "CCn1cc2c(n1)C(COC)CN(C(=O)COc1ccccc1)C2", "note": "(configuration not stated)", "Percent Effect": -10.51}
{"smiles": "O=C(c1ccno1)N1CCC2(CC1)C(=O)Nc1ccccc12", "Percent Effect": 0.1339}
{"smiles": "O=C(C1CCC1)N1CCC2(COCc3cnc(-c4cccnc4)nc32)C1", "note": "(configuration not stated)", "Percent Effect": -1.349}
{"smiles": "Cc1cnn(CCC(=O)NC2CCc3nc(C)cn3C2)c1", "note": "(configuration not stated)", "Percent Effect": 105.9}
{"smiles": "COc1ccc(CCN2CCOC(Cn3nc(C)nc3C)C2)cc1", "note": "(configuration not stated)", "Percent Effect": 6.569}
{"smiles": "CC(C)c1nn(C)c(Cl)c1CNCc1ccc2c(c1)OCCO2.Cl", "Percent Effect": -6.63}
{"smiles": "O=C(CNCc1ccccc1Cn1cccn1)Nc1cnccn1", "Percent Effect": 109.9}
{"smiles": "CNC(=O)[C@H]1C[C@@H]2CN(S(=O)(=O)c3ccc(C)c(F)c3)C[C@@H]2N1C.O=C(O)C(F)(F)F", "Percent Effect": -6.907}
{"smiles": "CCc1nc(C)c(CN2CCOC(CCCC(C)C)C2)[nH]1", "note": "(configuration not stated)", "Percent Effect": -5.664}
{"smiles": "CC(C)CNC(=O)c1cc(Br)c2c(c1)OCCO2", "Percent Effect": -6.005}
{"smiles": "O=C(Nc1ccc(-c2csnn2)cc1)N1CCC(N2CCCC2)C1", "note": "(configuration not stated)", "Percent Effect": 0.9}
{"smiles": "CCC(CO)N(Cc1ccncc1)Cc1c[nH]nc1-c1ccc(F)cc1", "note": "(configuration not stated)", "Percent Effect": -8.532}
{"smiles": "CN1N=C(C(=O)N2CCCC(CCc3ccccc3)C2)CCC1=O", "note": "(configuration not stated)", "Percent Effect": -44.22}
{"smiles": "O=C1CCCN1CCN1CCCCC1Cn1cncn1", "note": "(configuration not stated)", "Percent Effect": 1.495}
{"smiles": "COc1ccc(C(C)n2ccnc2-c2cc3n(n2)CCCNC3)cc1F", "note": "(configuration not stated)", "Percent Effect": 6.118}
{"smiles": "CCNC(=O)c1ccoc1CN1c2ccccc2CC1C", "note": "(configuration not stated)", "Percent Effect": -6.269}
{"smiles": "O=C(Nc1cnccn1)[C@H]1COC[C@H]2CN(c3ncc(F)cn3)C[C@H]21", "Percent Effect": -11.52}
{"smiles": "O=C(Nc1ccc(-c2ccco2)cc1)C1CCCN(Cc2ccon2)C1", "note": "(configuration not stated)", "Percent Effect": 13.81}
{"smiles": "Cc1nc(CC(=O)N2CCCC2c2nc(-c3ccccc3)no2)cs1", "note": "(configuration not stated)", "Percent Effect": -0.9344}
{"smiles": "Cc1noc(C)c1CCC(=O)N1CCN(CCn2cccn2)CC1", "Percent Effect": -16.11}
{"smiles": "CCc1cnc(N)nc1NCCc1ccc(OC)cc1OC", "Percent Effect": -3.798}
{"smiles": "Cc1cnn(CCNCc2nc(-c3ccccc3Cl)no2)c1", "Percent Effect": -13.51}
{"smiles": "Cn1c(=O)[nH]c2cc(C(=O)OCCCn3ccccc3=O)ccc21", "Percent Effect": -6.987}
{"smiles": "Cc1nc(N2CCN(C(=O)C3CC3)CC2)c2c(n1)c(C)nn2C", "Percent Effect": 1.518}
{"smiles": "CNC(=O)CN1CCC(NC(=O)C(C)Oc2ccccc2C#N)CC1", "note": "(configuration not stated)", "Percent Effect": 0.1216}
{"smiles": "CS(=O)(=O)N1CCCCCC1C1CCN(Cc2nc(C3CC3)no2)CC1", "note": "(configuration not stated)", "Percent Effect": -7.435}
{"smiles": "CCCC(C(=O)NC1CCN(S(C)(=O)=O)CC1)n1cccc1", "note": "(configuration not stated)", "Percent Effect": -3.816}
{"smiles": "CN(C)C(=O)NCC1CC2(CO1)CN(c1nncs1)C2", "note": "(configuration not stated)", "Percent Effect": 109.2}
{"smiles": "COc1ccc(CN(C)c2ncc(S(N)(=O)=O)s2)c(OC)c1", "Percent Effect": -0.4358}
{"smiles": "CC(=O)N1CCC2(CC1)C(=O)N(c1cccnc1)c1ccc(F)cc12", "Percent Effect": -4.26}
{"smiles": "C=C(C)COc1ccccc1C(=O)N1CCC(C(=O)NCC)C1", "note": "(configuration not stated)", "Percent Effect": 83.75}
{"smiles": "N#CCCN(CCC#N)C(=O)c1cccc(N2CCNC2=O)c1", "Percent Effect": -11.85}
{"smiles": "O=C(c1ccc2cccnc2n1)N(Cc1ccsc1)CC1CCCO1", "note": "(configuration not stated)", "Percent Effect": -29.46}
